Test results from PubChem BioAssay (Tox21).
Inconclusive results are not listed. The source made the active and inactive calls. Unless noted, the call rests on the fitted dose curve; in most records, active means well fitted curve in the direction sought with a large enough effect in the repeat runs; inconclusive means weak or mixed curves; inactive means no such curve, though single readings can be large; an effect the other way counts as inactive or inconclusive.

Legend:
[1] = qHTS assay for identifying genotoxic compounds that show differential cytotoxicity against isogenic chicken DT40 cell lines with known DNA damage response pathways - wild type cell line (AID 743012); settings: DT40 wild type chicken cells viability, CellTiter-Glo, 40 h; series mostly up to 68.4 µM; further: nearly all actives have a fitted effect of over 60% in size; further: potency means the concentration at half of the fitted maximal effect
In short: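 Wild type DT40, 300 cells/well, ~0.5 h settle at 37 C/5% CO2; compounds in DMSO added by pintool; 40 h at 37 C/5% CO2; CellTiter-Glo, 30 min RT; luminescence.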

[2] = qHTS assay for identifying genotoxic compounds that show differential cytotoxicity against isogenic chicken DT40 cell lines with known DNA damage response pathways - Rev3 mutant cell line (AID 743014); settings: chicken DT40 Rev3-/- viability, CellTiter-Glo, 40 h; series mostly up to 68.4 µM; further: nearly all actives have a fitted effect of over 55% in size; further: potency means the concentration at half of the fitted maximal effect
[3] = qHTS assay for identifying genotoxic compounds that show differential cytotoxicity against isogenic chicken DT40 cell lines with known DNA damage response pathways - Rad54/Ku70 mutant cell line (AID 743015); settings: DT40 Rad54/Ku70 mutant viability, CellTiter-Glo, 40 h; series mostly up to 66.8 µM; further: nearly all actives have a fitted effect of over 60% in size; further: potency means the concentration at half of the fitted maximal effect
[4] = qHTS assay to identify small molecule antagonists of the androgen receptor (AR) signaling pathway - cell viability counter screen (AID 743033; further: nearly all actives have a fitted effect of over 45% in size); settings: AR-bla HEK293 viability, CellTiter-Glo luminescence, 16 h; series mostly up to 58.5 µM
[5] = target: Androgen receptor (Homo sapiens) (UniProt P10275); assay: qHTS assay to identify small molecule antagonists of the androgen receptor (AR) signaling pathway (AID 743035; active means well fitted inhibition curve with a large enough effect in the signal ratio in the repeat runs, not every such curve was filed as active; the % refers to the signal ratio); settings: HEK293 AR-UAS-bla, R1881-stimulated, beta-lactamase FRET, 16 h; series mostly up to 58.5 µM
Androgen receptor (Homo sapiens), sequence (P10275 whole entry, looked up): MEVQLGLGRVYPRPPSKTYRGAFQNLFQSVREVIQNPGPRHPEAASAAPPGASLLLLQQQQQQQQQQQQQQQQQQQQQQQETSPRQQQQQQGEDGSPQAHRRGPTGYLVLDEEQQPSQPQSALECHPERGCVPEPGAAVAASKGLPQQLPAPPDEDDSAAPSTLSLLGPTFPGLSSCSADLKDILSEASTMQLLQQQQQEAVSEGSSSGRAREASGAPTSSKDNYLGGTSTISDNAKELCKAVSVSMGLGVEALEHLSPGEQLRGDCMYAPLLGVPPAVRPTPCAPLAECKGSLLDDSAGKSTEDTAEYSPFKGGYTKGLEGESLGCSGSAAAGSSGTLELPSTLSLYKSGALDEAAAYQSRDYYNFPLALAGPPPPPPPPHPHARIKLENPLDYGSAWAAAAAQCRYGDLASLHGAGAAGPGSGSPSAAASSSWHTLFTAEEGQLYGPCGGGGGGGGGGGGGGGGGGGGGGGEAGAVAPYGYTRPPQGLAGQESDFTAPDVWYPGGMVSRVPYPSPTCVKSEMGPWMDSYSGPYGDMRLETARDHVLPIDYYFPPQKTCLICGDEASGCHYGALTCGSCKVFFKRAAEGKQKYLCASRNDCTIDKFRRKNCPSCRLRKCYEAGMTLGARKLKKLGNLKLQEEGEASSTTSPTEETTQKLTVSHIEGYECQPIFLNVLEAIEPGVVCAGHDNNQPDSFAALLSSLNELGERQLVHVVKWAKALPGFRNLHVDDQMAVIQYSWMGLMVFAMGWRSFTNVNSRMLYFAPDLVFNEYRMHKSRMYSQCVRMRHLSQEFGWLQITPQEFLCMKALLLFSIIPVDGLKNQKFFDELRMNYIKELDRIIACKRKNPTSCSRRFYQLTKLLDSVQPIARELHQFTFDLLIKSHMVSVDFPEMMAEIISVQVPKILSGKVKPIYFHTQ
In short: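 Fluorescence from a beta-lactamase FRET substrate (LiveBLAzer B/G, 2 h, room temperature) measured inhibition of R1881-stimulated signaling in GeneBLAzer AR-UAS-bla HEK293 cells exposed to compound for 16 h at 37C.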

[6] = target: Androgen receptor (Homo sapiens) (UniProt P10275); assay: qHTS assay to identify small molecule agonists of the androgen receptor (AR) signaling pathway (AID 743036; active means well fitted activation curve with a large enough effect in the signal ratio in the repeat runs, with a control signal flat, not every such curve was filed as active; the % refers to the signal ratio); settings: HEK293 AR-UAS-bla GripTite, beta-lactamase FRET ratio, 16 h; series mostly up to 62.4 µM
In short: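 Beta-lactamase under UAS control, stably integrated in HEK293 GripTite cells, reports receptor activation. After 16 h compound treatment, cells received FRET substrate for 2 h at room temperature before fluorescence reading.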

[7] = target: Androgen receptor (Homo sapiens) (UniProt P10275); assay: qHTS assay to identify small molecule agonists of the androgen receptor (AR) signaling pathway using the MDA cell line (AID 743040; further: nearly all actives have a fitted effect of over 20% in size); settings: MDA-kb2 AR-luc cells, MMTV luciferase, 16 h, hits give high values; series mostly up to 70.3 µM
In short: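 After a 5 h incubation at 37C and 0% CO2, MDA-kb2 reporter cells were dosed with compounds in DMSO and kept 16 h under the same conditions. Luciferase activity was then read as luminescence with ONE-Glo.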

[8] = qHTS assay to identify small molecule antagonists of the androgen receptor (AR) signaling pathway using the MDA cell line - cell viability counter screen (AID 743041; further: nearly all actives have a fitted effect of over 45% in size); settings: MDA-kb2 viability, CellTiter-Fluor, 16 h, cells co-treated with R1881 androgen agonist; series mostly up to 70.3 µM
In short: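 R1881-driven MDA-kb2 AR-luc cells, 3,000/well, were dosed with library compounds for 16 h; cell health came from CellTiter-Fluor fluorescence in the reporter wells.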

[9] = target: Androgen receptor (Homo sapiens) (UniProt P10275); assay: qHTS assay to identify small molecule antagonists of the androgen receptor (AR) signaling pathway using the MDA cell line (AID 743042; further: nearly all actives have a fitted effect of over 55% in size); settings: MDA-kb2 AR-luc, MMTV luciferase, R1881 antagonist, 16 h; series mostly up to 70.3 µM
In short: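 Antagonist mode: compounds plus R1881 agonist added to MDA-kb2 AR-luc cells, incubated 16 h at 37C. Luciferase reporter luminescence quantified, with multiplexed CellTiter-Fluor readout for cell viability.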

[10] = qHTS assay to identify small molecule antagonists of the thyroid receptor (TR) signaling pathway - cell viability counter screen (AID 743064); settings: GH3.TRE-Luc viability, CellTiter-Fluor, 24 h; series mostly up to 70.3 µM; further: nearly all actives have a fitted effect of over 50% in size
In short: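 Compounds were tested on GH3.TRE-Luc cells in the presence of T3 at 1 nM final. Following 23.5 h at 37 °C, cell viability was quantified by CellTiter-Fluor.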

[11] = test system: thyroid hormone receptor (rat, GH3 cells); assay: qHTS assay to identify small molecule agonists of the thyroid receptor (TR) signaling pathway (AID 743066; calls by dose curve); settings: GH3.TRE-Luc cells, TR agonist luciferase, 24 h; series mostly up to 83.9 µM
[12] = target: Estrogen receptor (Homo sapiens) (UniProt P03372); assay: qHTS assay to identify small molecule antagonists of the estrogen receptor alpha (ER-alpha) signaling pathway (AID 743069; active means well fitted curve in the direction sought with a large enough effect in the signal ratio in the repeat runs, not every such curve was filed as active; the % refers to the signal ratio); settings: HEK293 ER-alpha-UAS-bla, beta-lactamase ratio, antagonist mode; series mostly up to 69.4 µM
Estrogen receptor (Homo sapiens), sequence (P03372 whole entry, looked up): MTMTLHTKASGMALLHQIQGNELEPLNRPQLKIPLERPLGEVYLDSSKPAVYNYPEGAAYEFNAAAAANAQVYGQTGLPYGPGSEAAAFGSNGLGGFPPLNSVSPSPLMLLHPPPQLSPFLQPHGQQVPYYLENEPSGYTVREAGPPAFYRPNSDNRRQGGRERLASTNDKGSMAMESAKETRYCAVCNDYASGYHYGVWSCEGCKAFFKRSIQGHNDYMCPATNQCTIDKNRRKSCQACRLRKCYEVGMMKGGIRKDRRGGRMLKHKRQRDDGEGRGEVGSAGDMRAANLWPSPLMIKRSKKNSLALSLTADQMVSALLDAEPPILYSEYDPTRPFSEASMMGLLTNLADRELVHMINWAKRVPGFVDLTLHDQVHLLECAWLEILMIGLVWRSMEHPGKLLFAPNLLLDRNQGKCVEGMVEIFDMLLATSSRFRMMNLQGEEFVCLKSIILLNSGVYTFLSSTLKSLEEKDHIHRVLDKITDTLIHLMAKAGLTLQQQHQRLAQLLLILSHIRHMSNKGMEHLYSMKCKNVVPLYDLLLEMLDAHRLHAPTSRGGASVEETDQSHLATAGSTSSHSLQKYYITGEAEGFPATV
In short: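 Compound effects are measured against 17beta-estradiol stimulation in HEK293 cells with a UAS-controlled beta-lactamase reporter for ER-alpha. Exposure lasts 18 hr at 37C; LiveBLAzer B/G FRET substrate follows for 2 hr at room temperature.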

[13] = qHTS assay to identify small molecule antagonists of the estrogen receptor alpha (ER-alpha) signaling pathway - cell viability counter screen (AID 743074; calls by dose curve;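 further: HEK293 cells carrying ER-alpha-UAS-bla reporter stimulated with 17beta-estradiol; nearly all actives have a fitted effect of over 45% in size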); settings: ERalpha-bla HEK293 viability, CellTiter-Glo luminescence, 18 h; series mostly up to 69.4 µM
[14] = target: Estrogen receptor (Homo sapiens) (UniProt P03372); assay: qHTS assay to identify small molecule agonists of the estrogen receptor alpha (ER-alpha) signaling pathway (AID 743075; calls by dose curve; further: potency means the concentration at half of the fitted maximal effect); settings: HEK293 ER-alpha-UAS-bla, beta-lactamase FRET ratio, 18 h; series mostly up to 70.1 µM
[15] = target: Estrogen receptor (Homo sapiens) (UniProt P03372); assay: qHTS assay to identify small molecule agonists of the estrogen receptor alpha (ER-alpha) signaling pathway using the BG1 cell line (AID 743079); settings: BG1Luc4E2 cells, ERE-luciferase agonist, 22 h; series mostly up to 70.3 µM; further: nearly all actives have a fitted effect of over 20% in size; further: potency means the concentration at half of the fitted maximal effect
[16] = qHTS assay to identify small molecule antagonists of the estrogen receptor alpha (ER-alpha) signaling pathway using the BG1 cell line (AID 743080; calls by dose curve;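 further: BG1 cells stimulated with 17beta-estradiol alongside compound; nearly all actives have a fitted effect of over 25% in size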); settings: BG1Luc4E2 ERE-luciferase antagonist mode, luminescence; series mostly up to 70.3 µM
In short: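 Luciferase inhibition measured with ONE-Glo after 30 min at RT in BG1Luc4E2 cells given test compounds and 17beta-estradiol for 21.5 h at 37 C; CellTiter-Fluor viability read in the same wells beforehand.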

[17] = qHTS assay to identify small molecule antagonists of the estrogen receptor alpha (ER-alpha) signaling pathway using the BG1 cell line - cell viability counter screen (AID 743081); settings: BG1Luc4E2 viability, CellTiter-Fluor, 22 h; series mostly up to 70.3 µM;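 further: compound given together with 17beta-estradiol as the ER stimulus; nearly all actives have a fitted effect of over 45% in size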
Aromatase (Homo sapiens) = Aromatase (Homo sapiens) (UniProt P11511); assay: qHTS assay to identify aromatase inhibitors (AID 743083); settings: MCF-7 aro ERE, testosterone-driven ERE luciferase, 24 h; series mostly up to 70.3 µM; further: nearly all actives have a fitted effect of over 55% in size
Aromatase (Homo sapiens), sequence (P11511 whole entry, looked up): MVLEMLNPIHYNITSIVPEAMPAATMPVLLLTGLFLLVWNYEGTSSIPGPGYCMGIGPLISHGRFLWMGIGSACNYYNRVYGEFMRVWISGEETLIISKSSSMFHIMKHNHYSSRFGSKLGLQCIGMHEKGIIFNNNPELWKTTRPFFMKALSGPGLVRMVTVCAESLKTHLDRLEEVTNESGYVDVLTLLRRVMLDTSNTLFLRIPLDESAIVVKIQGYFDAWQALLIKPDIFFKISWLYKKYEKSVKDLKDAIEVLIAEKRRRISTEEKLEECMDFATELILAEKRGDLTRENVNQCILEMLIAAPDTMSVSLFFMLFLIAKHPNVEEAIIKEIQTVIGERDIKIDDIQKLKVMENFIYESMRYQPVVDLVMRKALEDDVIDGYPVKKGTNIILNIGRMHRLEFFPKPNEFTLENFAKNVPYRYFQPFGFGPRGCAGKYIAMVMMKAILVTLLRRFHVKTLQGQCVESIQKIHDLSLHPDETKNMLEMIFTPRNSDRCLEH

[18] = qHTS assay to identify small molecule antagonists of the glucocorticoid receptor (GR) signaling pathway - cell viability counter screen (AID 720693); settings: GR-bla HeLa viability, CellTiter-Glo luminescence, 18 h, with 5 nM dexamethasone present; series mostly up to 58.5 µM; further: nearly all actives have a fitted effect of over 55% in size
[19] = qHTS assay to identify small molecule antagonists of the thyroid receptor (TR) signaling pathway (AID 743065); settings: GH3.TRE-Luc, T3-stimulated luciferase inhibition, 23.5 h; series mostly up to 70.3 µM; further: nearly all actives have a fitted effect of over 55% in size
In short: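 Antagonism measured as loss of luciferase signal in GH3 cells stably carrying a TRE-luciferase reporter, co-treated with compound and T3 (1 nM final) for 23.5 h at 37 C. Viability was read in the same well by CellTiter-Fluor.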

Measured: Potency

CNC(=O)NC
inactive: [1] | [2] | [3] | [4] | [5] | [6] | [7] | [8] | [9] | [10] | [11] | [12] | [13] | [14] | [15] | [16] | [17] | Aromatase (Homo sapiens)

CCCCCC1CCCC(=O)O1 (configuration not stated)
inactive: [18] | [2] | [3] | [4] | [8] | [19] | [11] | [13] | [17] | Aromatase (Homo sapiens)

Cc1oc(=O)oc1CN1CCN(c2cc3c(cc2F)c(=O)c(C(=O)O)c2n3C(C)S2)CC1 (configuration not stated)
inactive: [18] | [4] | [8] | [11] | [13] | [16] | [17] | Aromatase (Homo sapiens)
active: [14] 23.9 µM [activator] | [15] 8.41 µM

O=P(O)(O)OCC(O)CO (configuration not stated)
inactive: [1] | [2] | [3] | [4] | [8] | [10] | [19] | [11] | [12] | [14] | [15] | [16] | [17] | Aromatase (Homo sapiens)

CCN1CN(CC)CN(CC)C1
inactive: [1] | [2] | [3] | [4] | [8] | [10] | [19] | [11] | [12] | [13] | [14] | [15] | [16] | [17] | Aromatase (Homo sapiens)

O=C1c2ccccc2-c2ccccc21
inactive: [18] | [2] | [4] | [5] | [6] | [7] | [8] | [9] | [10] | [19] | [11] | [13] | [17] | Aromatase (Homo sapiens)

O=S(=O)(O)SSS(=O)(=O)O
inactive: [18] | [2] | [3] | [4] | [5] | [6] | [7] | [8] | [9] | [10] | [11] | [13] | [17] | Aromatase (Homo sapiens)

CC(=O)Nc1ncc([N+](=O)[O-])s1
inactive: [1] | [2] | [3] | [4] | [8] | [10] | [19] | [11] | [12] | [13] | [14] | [15] | [16] | [17] | Aromatase (Homo sapiens)

O=C(O)c1ccccc1C(=O)Nc1ccc(S(=O)(=O)Nc2nccs2)cc1
inactive: [1] | [2] | [3] | [4] | [5] | [6] | [7] | [8] | [9] | [19] | [11] | [13] | [17] | Aromatase (Homo sapiens)

CCCCCC1Nc2cc(C(F)(F)F)c(S(N)(=O)=O)cc2S(=O)(=O)N1 (configuration not stated)
inactive: [18] | [2] | [3] | [4] | [10] | [19] | [11] | [12] | [13] | [14] | [15] | [16] | [17] | Aromatase (Homo sapiens)

CCOC(=O)CCCCCCCCC(=O)OCC
active: [2] 61.1 µM
inactive: [18] | [4] | [8] | [10] | [19] | [11] | [12] | [13] | [14] | [16] | [17] | Aromatase (Homo sapiens)

CCOC(=O)CC(CC(=O)OCC)(OC(C)=O)C(=O)OCC
inactive: [18] | [2] | [4] | [8] | [10] | [11] | [13] | [17] | Aromatase (Homo sapiens)

CC(Cl)COP(=O)(OCC(C)Cl)OCC(C)Cl (configuration not stated)
inactive: [18] | [4] | [8] | [10] | [11] | [12] | [13] | [14] | [15] | [16] | [17] | Aromatase (Homo sapiens)
active: [2] 54.2 µM

C[C@@H]1C[C@H]2[C@@H]3C[C@H](F)C4=CC(=O)C=C[C@]4(C)[C@@]3(F)[C@@H](O)C[C@]2(C)[C@@]1(O)C(=O)CO
inactive: [18] | [8] | [10] | [19] | [11] | [13] | [17] | Aromatase (Homo sapiens)

C[N+](C)(C)CC(O)CCl (configuration not stated)
inactive: [1] | [2] | [3] | [4] | [8] | [10] | [19] | [11] | [12] | [13] | [14] | [15] | [17] | Aromatase (Homo sapiens)

CCCCOC(=O)C(C)OC(=O)CCC (configuration not stated)
inactive: [18] | [2] | [4] | [8] | [10] | [19] | [11] | [12] | [13] | [14] | [15] | [16] | [17] | Aromatase (Homo sapiens)

CC(C)CCC(=O)CCC(C)C
inactive: [4] | [10] | [19] | [11] | [12] | [14] | [15] | [16] | [17] | Aromatase (Homo sapiens)
active: [1] 68.6 µM | [2] 68.6 µM | [3] 61.1 µM

c1ccc(CNc2ncnc3nc[nH]c23)cc1
inactive: [4] | [8] | [10] | [11] | [13] | [17]

C=C(C)[C@@H]1CC[C@@H](C)C[C@@H]1O
inactive: [1] | [2] | [3] | [4] | [8] | [10] | [13] | [17] | Aromatase (Homo sapiens)

C1=CCC(c2ccccc2)CC1 (configuration not stated)
inactive: [4] | [8] | [19] | [11] | [13] | [17] | Aromatase (Homo sapiens)
active: [1] 61.1 µM | [2] 30.6 µM | [3] 54.5 µM
